Compound activity (PubChem)
A selection: hits, their analogues and other compounds. The true share with any hit is near 1.3%.
LYPLA2 counter – LYPLA2 inhibitors, primary screen, counter-screen for PME1 inhibitor project, biochemical, fluorescence polarization, FP-Rh probe ABPP. Acyl-protein thioesterase 2 (Homo sapiens), O95372. recombinant LYPLA2. inhibition, % at 5.9 µM. 0.38% of 320,000 active. AID 2177, 2009;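 active = inhibition above the screen-wide mean plus 3 SD, limit set per campaign, cut at about 26% in these data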;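 note: 0% = LYPLA2 with DMSO and 100% = wells lacking LYPLA2 enzyme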
LYPLA1 counter – LYPLA1 inhibitors, primary screen, counter-screen for PME1 inhibitor project, biochemical, fluorescence polarization, FP-Rh probe ABPP | Acyl-protein thioesterase 1 (Homo sapiens), O75608 | 0.16% of 320,000 active | inhibition, % at 5.9 µM | recombinant LYPLA1;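 active = inhibition above the mean of all tested compounds plus 3 SD, set per campaign, cut at about 14% in these data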;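 note: inhibitors block serine hydrolase probe labeling of LYPLA1 so polarization falls; 0% = enzyme with DMSO and 100% = wells lacking LYPLA1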
PME-1 primary – PME-1 inhibitors via competitive probe labeling, primary screen, biochemical, fluorescence polarization, FP-Rh probe, HTS. inhibition, % at 5.9 µM. 0.53% of 320,000 active. recombinant PME-1. Protein phosphatase methylesterase 1 (Homo sapiens), Q9Y570;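 active = inhibition above the campaign mean of all compounds plus 3 SD, cut at about 26% in these data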;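 note: competitive labeling of PME-1 active site by serine hydrolase directed probe; 0% = PME-1 with DMSO and 100% = wells lacking PME-1 enzyme; inhibitors block probe labeling so polarization falls and inhibition rises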
Fam108B inh – mouse Fam108B serine hydrolase inhibitors, primary screen, counter-screen for RBBP9 inhibitor project, biochemical, fluorescence polarization; 0.33% of 300,000 active; inhibition, % at 9.51 µM; recombinant Fam108B, FP-Rh probe fluorescence polarization;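 active = inhibition above the screen mean inhibition plus 3 SD, computed separately per campaign, cut at about 18% in these data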;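 note: inhibitors lower polarization as less probe binds the enzyme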
PREPL inhibitor – PREPL enzyme inhibitors, primary screen, biochemical, fluorescence polarization; Prolyl endopeptidase-like (Homo sapiens), Q4J6C6; recombinant PREPL, fluorescence polarization activity-based probe; inhibition, % at 5.96 µM; 0.68% of 320,000 active; in the data active = inhibition above about 43%;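 note: 0% = enzyme with DMSO and 100% = wells lacking enzyme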
Target sequence (Q4J6C6 whole entry, looked up): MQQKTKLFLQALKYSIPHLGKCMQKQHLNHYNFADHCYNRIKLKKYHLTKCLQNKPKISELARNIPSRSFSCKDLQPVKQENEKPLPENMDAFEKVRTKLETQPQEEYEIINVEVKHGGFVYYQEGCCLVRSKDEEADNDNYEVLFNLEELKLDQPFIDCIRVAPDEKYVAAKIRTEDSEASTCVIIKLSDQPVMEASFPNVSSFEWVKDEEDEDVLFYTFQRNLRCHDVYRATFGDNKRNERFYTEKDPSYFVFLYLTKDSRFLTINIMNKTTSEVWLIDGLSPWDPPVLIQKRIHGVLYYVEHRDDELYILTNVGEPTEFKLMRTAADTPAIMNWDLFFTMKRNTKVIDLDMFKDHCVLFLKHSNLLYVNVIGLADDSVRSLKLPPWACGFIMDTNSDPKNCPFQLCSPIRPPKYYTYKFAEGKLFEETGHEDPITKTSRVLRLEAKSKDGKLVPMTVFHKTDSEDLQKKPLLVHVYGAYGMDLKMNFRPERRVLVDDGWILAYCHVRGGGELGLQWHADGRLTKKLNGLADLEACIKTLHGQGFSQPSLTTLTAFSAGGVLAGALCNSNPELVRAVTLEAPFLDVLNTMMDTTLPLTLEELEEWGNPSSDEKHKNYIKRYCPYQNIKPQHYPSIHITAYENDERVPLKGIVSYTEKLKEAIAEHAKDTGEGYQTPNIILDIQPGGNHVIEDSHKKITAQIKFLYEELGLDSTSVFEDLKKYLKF
Fam108b inh conf – mouse Fam108b serine hydrolase inhibitors, confirmation, counter-screen for RBBP9 inhibitor project, biochemical, fluorescence polarization, triplicate. shares compounds with Fam108B inh. recombinant Fam108b, FP-Rh probe fluorescence polarization. inhibition, % at 9.51 µM. 44% of 930 active;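 active = inhibition above a limit from the primary screen, the mean over all compounds plus 3 SD, cut at about 19% in these data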;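 note: 0% = median of active Fam108b wells and 100% = catalytically dead S170A mutant; inhibitors free the probe so polarization falls as inhibition rises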
Fam108b ABPP HTS – inhibition of mouse Fam108b by HTS hits, late-stage follow-up, biochemical, gel-based ABPP, soluble recombinant form | shares compounds with Fam108B inh | fluorophosphonate probe | inhibition, % at 20 µM | 44% of 260 active; in the data active = inhibition above about 40%
Active calls of the source: *; / = no result given.

SMILES	LYPLA2 counter	LYPLA1 counter	PME-1 primary	Fam108B inh	PREPL inhibitor	Fam108b inh conf	others
O=[N+]([O-])c1ccc(S(=O)(=O)Nc2nnc(C(F)(F)F)s2)cc1	1.0	-2.5	-3.0	-1.1	-8.8	/
COC(=O)Nc1ccccc1C(=O)N1CCC(O)(c2ccc(Cl)cc2)CC1	-10.3	-1.6	17.1	0.6	2.5	/
O=C(O)C(S)C(S)C(=O)O (stereo not drawn)	5.0	-6.4	-3.9	21.1*	-1.6	12.9
CC(=O)N1CCN(c2ccc(NCc3ccco3)cc2)CC1	-2.4	-1.2	-0.1	/	7.8	/
Cc1ccc(-n2[nH]c(C)c(/C=N/Nc3ccc([N+](=O)[O-])cc3[N+](=O)[O-])c2=O)cc1C	14.8	5.6	29.8*	25.2*	16.4	12.0
Clc1ccccc1C1Nc2cccc3cccc(c23)N1	2.0	-0.3	12.0	5.9	12.6	/
COc1ccc(-n2nc(C(=O)NCC(=O)N3CCN(C)CC3)c3ccccc3c2=O)cc1OC	7.1	0.6	3.7	4.1	24.2	/
CCOc1cccc(CNc2ccc(O)cc2)c1OCc1ccc(Cl)cc1Cl	11.1	-1.0	23.2	16.9	14.6	/
Cc1ccc(S(=O)(=O)Nc2cc(Cl)ccc2-n2cncn2)cc1	7.1	2.2	0.9	/	11.3	/
C=CCn1c(O)c(N=Nc2ccccc2)c2ccccc21	7.9	1.1	2.0	3.8	-0.9	/
O=C(Nc1nc(-c2ccco2)c(-c2ccco2)s1)c1cnccn1	-4.0	-3.5	-3.4	24.6*	17.8	5.3
CC(=O)c1cccc(N=c2scc(-c3ccc(S(=O)(=O)N4CCOCC4)cc3)n2CCO)c1	-2.5	-6.1	-2.0	4.1	14.9	/
C/C(CC(=O)c1ccccc1)=N\NC(=O)CC#N	6.4	2.9	-3.8	-3.3	-6.1	/
Cc1ccc2oc(C(=O)Nc3ccc(S(=O)(=O)Nc4ncccn4)cc3)c(C)c2c1	-6.2	-0.9	-4.9	1.3	16.9	/
CCCCNC(=S)NCC(c1ccccc1)c1c[nH]c2ccccc12 (stereo not drawn)	-0.7	-5.2	9.5	3.6	0.3	/
Cc1cc(C)c(C#N)c(SCc2c(F)cccc2[N+](=O)[O-])n1	34.3*	3.5	-1.6	4.4	12.8	/
Cn1c(SCC(=O)NCc2ccco2)nnc1C1CCCC1	-2.2	-2.3	-2.1	-1.1	-2.2	/
Cc1[nH]n(-c2ccccc2)c(=O)c1N=Nc1c(O)cc(S(=O)(=O)N(C)C)c2ccccc12	6.0	-0.5	53.9*	75.0*	9.6	88.8*	Fam108b ABPP HTS=0.0
Cc1[nH]c2c(C)cccc2c1CCNC(=O)c1ccc2c(c1[N+](=O)[O-])C(=O)c1ccccc1C2=O	8.2	-2.5	31.2*	23.5*	26.4	30.3*	Fam108b ABPP HTS=60.0*
CCc1ccc(-n2c(=S)sc3c(=O)n(-c4ccccc4C)c(SCC(=O)O)nc32)cc1	-0.1	-2.1	16.0	2.6	0.4	/
Cc1ccc(C(=O)NC(=S)Nc2ccc(N3CCOCC3)cc2)cc1C	-2.3	-2.0	-2.0	5.9	13.3	/
CNc1ccc(Br)cc(C(=O)/C=C/c2ccc(OC)cc2)c1=O	-1.9	1.0	13.1	9.9	-0.3	/
Cc1cc(C)cc(OCC(=O)Nc2ccc(-n3cnnn3)cc2)c1	-0.8	-4.4	0.4	/	16.3	/
CC1CC1C(=O)Nc1nc(-c2ccc(Cl)s2)cs1 (stereo not drawn)	-11.4	-7.2	-0.1	20.4*	1.3	-4.7
O=C(/C=C/c1cccc(Br)c1)N1CCN(c2cccc(C(F)(F)F)c2)CC1	-0.7	-7.4	-3.2	-5.3	2.0	/
SMILES	LYPLA2 counter	LYPLA1 counter	PME-1 primary	Fam108B inh	PREPL inhibitor	Fam108b inh conf	others
O=C(NCC1CC1)c1ccc(Nc2nc3ccc(Br)cc3[nH]2)cc1	-6.3	-13.1	7.3	19.2*	19.9	47.6*	Fam108b ABPP HTS=75.0*
S=C(NCc1ccccc1)NCc1cccc(CNC(=S)NCc2ccccc2)c1	-0.4	1.8	34.7*	35.6*	-10.1	24.9*
CCN1C(=O)[C@H]2[C@@H](c3ccc(-c4cccc(Cl)c4)cc3)N[C@@](C)(C(=O)OC)[C@H]2C1=O	-2.0	-4.4	0.7	0.5	-13.5	/
COC(=O)N1C(=O)[C@](CC(C)C)(c2ccccc2)N1C(=O)OC	4.7	0.1	27.6*	5.5	6.8	/
COc1ccc(Nc2nc(-c3cccs3)nc3ccccc23)cc1	-0.3	-2.5	18.2	28.2*	25.1	-10.9
CNc1ccc(Br)cc(C(=O)/C=C/c2ccc3c(c2)OCO3)c1=O	11.5	5.1	2.9	18.2*	11.1	6.5
CCn1c2ccccc2c2cc(NC(=O)c3ccc(C)c([N+](=O)[O-])c3)ccc21	-9.8	-8.6	36.5*	-2.7	12.0	/
C1=C(CCNc2ncnc3c2[nH]c2ccccc23)CCCC1	-7.9	-9.9	45.1*	21.0*	34.2	7.6
COc1cc(/C=C(/C#N)c2nc3ccccc3[nH]2)ccc1Oc1ncccc1[N+](=O)[O-]	-26.3	-21.0	-23.3	-39.7	41.2	/
COC(=O)C(C(=O)Nc1nc2ccccc2s1)C1CCCC1 (stereo not drawn)	-4.5	-1.7	-1.0	1.4	-3.3	/
COc1ccc(C)cc1Nc1n[n+](-c2ccccc2)c(-c2cc(OC)c(OC)cc2Br)s1	-0.5	0.4	3.2	2.0	5.0	/
CC(=O)c1cccc(NS(=O)(=O)c2ccc(N/C=C\C(=O)c3ccc(F)cc3)cc2)c1	-27.9	-23.0	-15.0	22.0*	-29.6	-6.4
Nc1[nH]n(-c2ccccc2)c(=O)c1N=Nc1ccc2ncsc2c1	10.6	5.5	36.0*	19.9*	41.9	7.7
C=Cc1c(C)c2cc3[nH]c(cc4nc(cc5nc(cc1[nH]2)C(C)=C5CCC(=O)O)C(CCC(=O)O)=C4C)c(C)c3C=C	17.3	13.7	-4.0	46.5*	40.5	44.1*	Fam108b ABPP HTS=0.0
COc1ccc(C2CC(c3ccccc3)=NN2C(=O)COC(=O)/C=C/c2ccc(O)c(OC)c2)cc1 (stereo not drawn)	-8.8	-5.0	2.3	-5.2	-12.0	/
CCCC(=O)Nc1sc2c(c1C#N)CCCCC2	-4.2	3.3	3.9	69.7*	4.5	-6.1
CNS(=O)(=O)c1cc(C(=O)OCC(=O)NC2CCCc3ccccc32)ccc1Cl (stereo not drawn)	4.8	1.5	27.9*	3.4	-7.7	/
O=C(NCC1CCCO1)c1cc([N+](=O)[O-])ccc1Cl (stereo not drawn)	2.1	-1.2	-0.7	-2.0	6.7	/
CCCCC(=O)Nc1ccccc1CC	1.4	4.5	-3.6	0.0	-5.3	/
CN(C)c1ccc(C(CNS(=O)(=O)c2ccc(F)c(F)c2)c2c[nH]c3ccccc23)cc1 (stereo not drawn)	0.1	-5.0	2.2	3.5	16.4	/
